The values that follow come from PubChem BioAssay AID2238 (Southern Research Specialized Biocontainment Screening …, 2010).

The source made the active and inactive calls. The rule behind the calls is not given here.

The assay in a line: antiviral protection of cells from WNV – synthesized analogs, SAR follow-up (AID 2238). As to conditions: West Nile virus CPE inhibition in cells; max CPE inhibition: measured here: maximum CPE inhibition observed, at 40 µM, stronger effect = higher value unless noted; series mostly up to 40 µM; CPE inhibition: at the top concentration.
`Cc1cccc2nc3n(c(=O)c12)CCC3`: the max CPE inhibition came to 1.92% and the “CPE inhibition” value is 1.77% (inactive).

On to `O=C(Nc1nc(-c2ccc(Cl)cc2)cs1)c1ccccc1Cl`, for which the max CPE inhibition amounted to 0.4% and the “CPE inhibition” value was 0.16% (inactive).

As for `CC1(O)c2cc(Br)ccc2N=C2CCCN21` (stereo not drawn), the “CPE inhibition” value is 0.97% (inactive) and the max CPE inhibition was 1.3% [measured here: maximum CPE inhibition observed, at 0.16 µM, stronger effect = higher value].

For `CCCCN(C(=O)c1ccccc1Cl)c1nc(-c2ccc(OC)cc2)cs1`, the “CPE inhibition” value is 1.9% (inactive) and the max CPE inhibition came out at 1.9%.
